Only some compounds are listed: those with a hit (about 7.9% of all), similar ones and a draw of the others.
MCF10A rerep = induces DNA re-replication in MCF 10a normal breast cells; actives 2.9% (n = 350,000); AID 624296; MCF 10A DNA re-replication, Hoechst nuclear intensity, 48 h; Potency, µM (highest dose often 46.1 µM), for the others: at the top dose activity, positive = re-replication, actives largely listed as activators; also: % of control where 0% means no effect; nearly all actives have a fitted effect of over 50% in size
HT1080 IDH1KD tx = HT-1080 IDH1 knockdown cell toxicity (counter line). HT-1080 IDH1 knockdown viability, ATP luminescence, 48 h. Potency, µM (top dose mostly 46.1 µM), for the others: at the top dose activity, negative = toxicity, usual class: cytotoxic. actives 2% (n = 360,000). AID 686971;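 also: 0% = DMSO wells and -100% = cell-free medium wells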
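Luminescent ATP read-out (CellTiter-Glo, 10 min at room temperature) after 48 h compound exposure at 37 °C gave viability of IDH1-knockdown HT-1080 cells. Activity was normalised to DMSO and cell-free wells, then fitted as concentration-response curves.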
KB-V1 cytotox = kills drug-selected multidrug resistant KB-V1 cells | KB-V1 MDR cells viability, CellTiter-Glo, 72 h | Potency, µM (highest dose often 46.1 µM), actives largely listed as cytotoxic | actives 3.4% (n = 400,000); also: % is scaled to controls: 0 for no effect and ±100 for the full control effect; nearly all actives have a fitted effect of over 60% in size
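qHTS viability screen in drug-selected KB-V1 MDR cells: 72 h compound treatment at 37 degrees C, ATP luminescence end point.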
HT1080NT lethal = kills 2HG-producing HT-1080-NT fibrosarcoma cells; Potency, µM (top dose mostly 46.1 µM), inactives show at the top dose activity, negative = less viability, most hits filed as cytotoxic; actives 1.6% (n = 360,000); HT-1080-NT fibrosarcoma viability, CellTiter-Glo ATP luminescence, 48 h;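 also: NT is the 2HG producing partner of a matched IDH1 knockdown line; 0% = DMSO-treated cells and -100% = media-only wells without cells; nearly all actives have a fitted effect of over 55% in size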
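HT-1080-NT; 750 cells/well; 5% FBS RPMI; 48 h compound, 37 degrees C; CellTiter-Glo luminescence; curve fitting and curve-class assignment.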
KB-3-1 cytotox = kills parental KB-3-1 adenocarcinoma cells | KB-3-1 viability, CellTiter-Glo ATP luminescence, 72 h | Potency, µM (highest dose often 46.1 µM), hits mostly cytotoxic | actives 1.4% (n = 400,000) | AID 1347075; also: % is scaled to controls: 0 for no effect and ±100 for the full control effect; nearly all actives have a fitted effect of over 60% in size
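Screening of KB-3-1 cells (DMEM, 10% FBS, phenol-red free) ran from lowest to highest compound concentration; after 72 h at 37 °C viability was read luminescently and curves fitted.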
SW480 rereplic = inducers of DNA re-replication in SW480 colon cancer cells | SW480 DNA re-replication, Hoechst DNA content imaging, 48 h | Potency, µM (series often up to 46.1 µM), for inactives: at the highest dose re-replication activation, most hits filed as activators | actives 1.8% (n = 340,000) | AID 624297; also: % of control where 0% means no effect; nearly all actives have a fitted effect of over 55% in size
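Image-based read-out: total Hoechst fluorescence of nuclei (405 nm excitation, 500-530 nm emission), with hits raising the fraction of high-intensity nuclei. SW480 colon cells incubated 48 hr with compounds at 37 C.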
The depositor's hits bear a star; i = inactive; ? = inconclusive; nt = not tested or not shown; [ ] = dose if it differs, or a comment. Calls follow the shape of the dose curve; as a rule, active = well fitted curve in the direction sought with a large enough effect; inconclusive = small, poorly fitted or top-dose-only effect, or another doubt; inactive = no such curve, though single readings can be large; an effect the other way counts as inactive or inconclusive. Potency is read from the fitted curve at half-maximal effect.

SMILES	MCF10A rerep	HT1080 IDH1KD tx	KB-V1 cytotox	HT1080NT lethal	KB-3-1 cytotox	SW480 rereplic
CC(O)C(N)C(=O)O (stereo not given)	0%	nt	nt	nt	nt	-7%
CCn1c2ccccc2c2cc(NC(=O)COc3ccc(OC)cc3)ccc21	0%	12%	i	?	i	-11%
CCc1cccc2c(N=O)c(O)[nH]c12	3%	-18%	16µM*	0%	?	-5%
COc1ccc(C2CC(c3ccccc3OC(C)=O)=NN2C(C)=O)cc1 (stereo not given)	9%	-9%	?	3%	?	16µM*
CCOC(=O)[C@]12CCCC=C1N(Cc1ccc3c(c1)OCO3)C(=O)[C@H](CC(=O)NCc1cccc(C(F)(F)F)c1)C2	nt	16µM*	?	10µM*	i	nt
CCOC(=O)c1ccc(NC(=O)COc2ccc(CNC3CCCCC3)cc2OC)cc1	?	16µM*	?	23µM*	i	?
COc1ccc(Cn2ccc3nc(C)c(C(=O)NCc4ccc(C)cc4)cc3c2=O)cc1	nt	nt	i	nt	5.2µM*	nt
CCN1/C(=C\c2ccc3cc(C)ccc3[n+]2CC)Sc2cc(C)c(C)cc21	?	nt	i	16µM*	?	2%
CCCOc1c(Cl)cc(C(=O)Nc2ccc3c(c2)OCO3)cc1OCC	0%	10µM*	?	?	?	-1%[9.22 µM]
COc1ccc(-c2cc(-c3cccs3)nc(OC)c2C#N)cc1OC	6.5µM*	?	4.6µM*	?	?	?
COC(=O)c1ccc(CSc2nnc(Nc3ccccc3OC)s2)o1	9.2µM*	-11%	i	?	i	17%
CN(C)C(=O)[C@H]1C[C@H]1[C@@H](O)[C@H](CO)NC(=O)[C@H](COCc1ccccc1)NC(=O)OC(C)(C)C	2%	-1%	i	3%	i	8%
COc1ccccc1-c1cc2nc(C)c(CCC(=O)NCCc3cccc(C)c3)c(C)n2n1	nt	nt	i	nt	i	nt
COc1ccc(C(=O)CSc2nnc(CNc3ccc(C)cc3C)n2Cc2ccco2)cc1	26%	-17%	3.7µM*	-6%	?	0%
Cc1cc(Nc2ccc(Cl)cc2)nc(NCc2ccccc2)n1	?	?	21µM*	?	?	?
Cc1cc(N2CCC(C)CC2)nc(NCc2ccccc2)n1	25%	0%	i	-1%	13µM*	0.52µM*
CCCNS(=O)(=O)c1ccc(CCC(=O)N2CCN(c3ccc(OC)cc3)CC2)cc1	4%	10%[9.24 µM]	21µM*	-22%	i	0%
CN(Cc1nc2ccccc2c(=O)[nH]1)C(=O)c1cccc(S(=O)(=O)N2CCc3ccccc32)c1	?	-13%	16µM*	-15%	i	3%
CC(=O)c1c(C)oc2c1C(=O)c1ccccc1C2=O	22%	-5%	6.5µM*	-1%	?	7.3µM*
CC12CC(c3ccccc3O1)N(C(=O)c1ccco1)C(=S)N2c1ccccc1 (stereo not given)	23µM*	-29%	i	2%	i	18%
CN1C(=O)C2(c3ccccc31)N(c1cccc(F)c1)C(=O)CS2(=O)=O (stereo not given)	nt	nt	i	nt	i	nt
COc1cc(CNCc2ccccn2)ccc1OCC(=O)NC1CCCCC1	0%	-9%	21µM*	8%	i	-67%
Cc1ccsc1C(=O)N1CCC1(C)C(=O)NS(=O)(=O)c1ccc(Br)cc1 (stereo not given)	nt	6%	i	10%	i	nt
O=C(Nc1ccc(Br)cc1)c1cccc(N2C(=O)C3C4CCC(C4)C3C2=O)c1 (stereo not given)	?	-14%	?	-12%	i	-1%
Cc1ccc(CC(=O)N(Cc2nc(-c3ccc(C)cc3)no2)C(C)C)cc1	nt	nt	i	nt	i	nt
SMILES	MCF10A rerep	HT1080 IDH1KD tx	KB-V1 cytotox	HT1080NT lethal	KB-3-1 cytotox	SW480 rereplic
Nc1ccccc1C(=O)NC(=O)Nc1ccc(Oc2ncc(Br)cn2)c(Cl)c1	?	?	0.13µM*	?	0.21µM*	0.52µM*
CCCCCCOC(=O)C(C#N)c1nc2ccccc2nc1N1CCN(CC)CC1 (stereo not given)	?	23µM*	?	16µM*	?	17%
Cc1cccc(N=Nc2c(N)n[nH]c2-c2ccc(Cl)cc2)c1	?	?	i	?	i	12%
CCOC(=O)C1(Cc2ccccc2C(F)(F)F)CCN(CC(O)CO)CC1 (stereo not given)	8%	-5%	i	0%	i	1%
O=C(CCCSc1nc2ccccc2[nH]1)NCc1ccccc1Cl	0%	-1%	16µM*	3%	i	nt
CCOC(=O)Cc1csc(NC(=O)CN2CCOCC2)n1	0%	2%	i	0%	i	4%
C/C(=N\Nc1cc(N2CCOCC2)nc(C)n1)c1ccc(F)cc1	-10%	-16%	i	-18%	i	?
COc1cccc(C2CC(=O)Nc3cc4c(cc32)OCO4)c1OC(C)C (stereo not given)	nt	nt	i	nt	i	nt
O=C1CC(N2CCN(c3nc4ccccc4s3)CC2)C(=O)N1c1cccc(F)c1 (stereo not given)	5%	-2%	i	11%	18µM*	-22%
CCn1nc(NC(=O)c2ccco2)c2cc3cc(C)ccc3nc21	?	0%	?	-1%	i	18µM*
c1ccc(-n2ncc3c(NCC4CCCO4)ncnc32)cc1 (stereo not given)	29%	-1%	?	0%	i	-3%[9.22 µM]
Cc1ccccc1NC(=O)CN1C(=O)S/C(=C\c2ccc(-c3cccc(C(=O)O)c3C)o2)C1=O	4%	11%	i	-14%	i	15%
Cc1ccc(S(=O)(=O)c2cn(CC(=O)Nc3cccc(C)c3)c3cc4c(cc3c2=O)OCO4)cc1	nt	nt	i	nt	i	nt
O=C(COc1ccc(/C=N/NC(=O)c2cc3ccccc3o2)cc1Br)Nc1ccccc1	?	-2%	?	-25%	13µM*	?
O=S(=O)(Nc1cc(Sc2cccc3cccnc23)c(O)c2ccccc12)c1ccccc1	23µM*	nt	nt	nt	nt	8.2µM*
Cc1ccc(S(=O)(=O)N2CCC[C@H]2C(=O)OCc2nc3ccccc3s2)cc1	2%	4%	i	0%	i	-3%
O=c1[nH]c(-c2ccc(-c3cccc(Cl)c3)o2)nc2ccccc12	10µM*	nt	i	nt	i	11%
Cc1cccc(NC(=O)CSc2nc(=O)n(Cc3cccnc3)c3c2CCC3)c1	nt	nt	i	nt	i	nt
CCCc1nnc(NC(=O)Cc2coc3c(C)c(C)ccc23)s1	nt	nt	i	nt	i	nt

From PubChem BioAssay
